Compound activity (PubChem)
This is a sample that favours compounds with a hit; in the whole collection about 19% have one here.
BCR signal inh – chronic active BCR signaling inhibition. ABC-DLBCL IkBa-CBG/CBR reporter, luminescence ratio, 4 h. Potency, µM (series often up to 46.1 µM), for inactives: top-dose activity change, negative = inhibition, hits mostly inhibitors. 340,000 tested, 0.05% active; active means well fitted inhibition curve with a large enough effect in the signal ratio, with a control signal flat, not every such curve was filed as active; inconclusive means small, poorly fitted or top-dose-only effect, or effect the other way, or a change in a side signal; the % refers to the signal ratio;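 further: potency means the concentration at half of the fitted maximal effect; plate controls were basal doxycycline-induced cells for no effect and cells given 10 µM MG132 for full effect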
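Doxycycline induced both beetle luciferases in TMD8 lymphoma cells; IKK-driven degradation limits the IkappaBalpha-fused green signal, while red luminescence normalises for cell number and nonspecific effects. Compounds tested up to 46 uM, 4 hrs.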
TDP1 cell CPT – DT40-hTDP1 cell growth loss with CPT; chicken DT40 Tdp1-/-;hTDP1 cells + 20 nM CPT, ATP luminescence, 48 h; Potency, µM (series often up to 46.2 µM), for the others: at the top dose activity change, negative = growth inhibition, actives largely listed as inhibitors; 420,000 tested, 12% active; further: potency means the concentration at half of the fitted maximal effect; on the % scale 0 is the no-effect control and ±100 the full control effect; nearly all actives have a fitted effect of over 55% in size
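Chicken DT40 Tdp1-/- cells stably complemented with human TDP1 were seeded at 400 cells/well in medium containing 20 nM camptothecin, exposed to pin-transferred compounds, and grown at 37 °C for at least 48 hr. Viability was read as ATP luminescence.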
SW480 rereplic – inducers of DNA re-replication in SW480 colon cancer cells; SW480 DNA re-replication, Hoechst DNA content imaging, 48 h; Potency, µM (top dose mostly 46.1 µM), inactives show top-dose re-replication activation, usual class: activators; 340,000 tested, 1.8% active; AID 624297; further: potency means the concentration at half of the fitted maximal effect; % of control where 0% means no effect; nearly all actives have a fitted effect of over 55% in size
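First, 250 cells per well were seeded. Next, compound or vehicle (23 nL) was pinned in, plates sat 48 hr at 37 C. Finally Hoechst was added for 40 min before fluorescence scanning.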
IL-1B inflam inh – inflammasome signaling inhibition, IL-1 beta readout | THP-1 LPS/ATP IL-1B secretion, AlphaLISA, 16 h; stronger effect = lower value | activity change, % at 57.5 µM | 360,000 tested, 4.7% active | AID 743279; in the data active means activity change below about -50%; inconclusive means mostly about -30% to -49%; further: on the % scale 0 is the no-effect control and ±100 the full control effect
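Secreted IL-1B measured by AlphaLISA bead assay after 16 h compound exposure of THP-1 cells; compounds (final up to 57.5 uM) added 1 h before LPS (250 ng/mL) and ATP (1.25 mM) stimulation; lower signal means less secretion.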
MCF10A rerep – DNA re-replication induction in MCF 10a cells; MCF 10A DNA re-replication, Hoechst nuclear intensity, 48 h; Potency, µM (doses to about 46.1 µM), for inactives: top-dose activity, positive = re-replication, hits mostly activators; 350,000 tested, 2.9% active; AID 624296; further: potency means the concentration at half of the fitted maximal effect; % of control where 0% means no effect; nearly all actives have a fitted effect of over 50% in size
TDP1 cell noCPT – qHTS for Inhibitors of human tyrosyl-DNA phosphodiesterase 1 (TDP1): qHTS in cells in absence of CPT. DT40 Tdp1-/- hTDP1 cells, no CPT, ATP luminescence, 48 h. Potency, µM (titrated, usually from 46.2 µM), without a hit: at the highest dose activity change, negative = growth inhibition, most hits filed as inhibitors. 420,000 tested, 15% active; further: potency means the concentration at half of the fitted maximal effect; on the % scale 0 is the no-effect control and ±100 the full control effect; nearly all actives have a fitted effect of over 55% in size
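Compound effects on proliferation are scored in DT40 Tdp1-/-;hTDP1 cells in the absence of CPT. ATP levels (CellTiter-Glo luminescence) are recorded after a ≥48 hr, 37 °C incubation.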
Active calls of the source: *; ? = inconclusive; / = not tested or not shown; [ ] = another dose, or the depositor's remark. Unless noted, the call rests on the fitted dose curve; in most records, active means well fitted curve in the direction sought with a large enough effect; inconclusive means small, poorly fitted or top-dose-only effect, or another doubt; inactive means no such curve, though single readings can be large; an effect the other way counts as inactive or inconclusive.

SMILES	BCR signal inh	TDP1 cell CPT	SW480 rereplic	IL-1B inflam inh	MCF10A rerep	TDP1 cell noCPT
CC1CCN(CCCCOc2ccc(C(C)(C)C)cc2)CC1	-9%	23µM*	?	?	-2%	?
CCOC(=O)N1CN(C(=O)OCC)CN(C(=O)OCC)C1	-4%	10%	-4%	-23	0%	-1%
CCOc1ccc(CCNS(=O)(=O)c2cc3c(cc2C)NC(=O)CO3)cc1OCC	-28%	-6%	4%	-23	-3%	?
Cc1c(C(=O)NCC(C)(C)N2CCOCC2)cnn1-c1ncc2c(n1)-c1ccccc1CC2	/	?	/	/	/	-27%
O=c1[nH]c2ccccc2nc1/C=C/c1ccc(Cl)cc1	?	13µM*	21µM*	6	18µM*	23µM*
O=C(Nc1nnc(C2=COCCO2)o1)c1ccc(Cl)cc1	?	16µM*	?	-4	15%	?
O=C(COC(=O)c1n[nH]c(=O)c2ccccc12)NCc1ccccc1	?	12µM*	1%	9	6%	9.2µM*
O=C(Nc1cccc2ncccc12)c1cc([N+](=O)[O-])ccc1Cl	-7%	?	?	-88*	?	?
Cc1ccc(NC(=O)c2cc(C(=O)c3cc(Cl)ccc3O)cn(-c3ccc(C)cc3)c2=O)cc1	0%	18µM*	16%	0	11%	21µM*
O=C(Nc1cc(-c2ccccc2F)nn1-c1ccccc1)c1ccccc1Br	/	18µM*	/	/	/	21µM*
CCOC(=O)c1cc2c(=O)n3ccccc3nc2n(Cc2ccco2)c1=NC(=O)c1cccnc1	15%	?	6.5µM*	1	?	?
COc1ccc(OC)c(C2=NOC(C(=O)NCC3CCCO3)C2)c1 (configuration not stated)	?	?	11%	-12	-10%	-3%
CCn1c(SCC(=O)c2ccc(C)cc2)nnc1-c1ccncc1	?	-15%	-6%	3	22%	-12%
C[C@H]1CN[C@H](CCO)/C1=C\c1ccccc1	/	-7%	-7%	6	-54%	-28%
CCOc1cc(CNc2ccc3c(c2)OCCO3)cc(Br)c1OC	?	0.52µM*	7.3µM*	22	1.6µM*	1.2µM*
O=C(Nc1ccc2c(c1)OCCO2)C1c2ccccc2OCC(=O)N1Cc1cccnc1 (configuration not stated)	/	9%	/	-14	/	-1%
CCOc1cccc(CN2CCCC(C(=O)c3cccc(C(F)(F)F)c3)C2)c1O (configuration not stated)	7%	-1%	?	-15	-37%	-6%
Cc1cc(NC(=O)CN2C(=O)N(C)C3(CCCCC3)C2=O)ccc1Br	2%	-30%	-5%	-5	9%	7%
O=C(NC(Cc1ccccc1)C(=O)NC(Cc1ccccc1)C(=O)O)c1ccccc1 (configuration not stated)	1%	5%	-4%	31	-44%	0%
CO[C@H]1[C@H](NC(=O)c2cccs2)c2ccccc2C12CCN(Cc1cccn1-c1cccnc1)CC2	/	11%	/	/	/	-27%
CC(=O)N(Cc1ccccc1)C1CC(=O)N(Cc2ccccc2)C1=O (configuration not stated)	/	8%	-2%	-8	1%	-23%
CC(=O)Nc1ccc(NC(=O)C2Cc3c(-c4cccc(F)c4)ccnc3O2)cc1 (configuration not stated)	/	-4%	/	0	/	-24%
O=C(N/N=C/c1cc([N+](=O)[O-])ccc1Cl)c1cnccn1	1%	3.3µM*	5.2µM*	25	?	5.8µM*
O=C(OCc1ccccc1Cl)c1cc([N+](=O)[O-])ccc1N1CCOCC1	/	-21%	0%	-21	-16%	-11%
O=C(Oc1cccc(-c2cnc3ccccc3n2)c1)c1ccco1	0%	-15%	0%	0	-1%	-28%
SMILES	BCR signal inh	TDP1 cell CPT	SW480 rereplic	IL-1B inflam inh	MCF10A rerep	TDP1 cell noCPT
C[C@@H]1CN([C@H](C)CO)C(=O)CCCn2nncc2CO[C@H]1CN(C)Cc1ccccc1	/	12%	/	12	/	-19%
CCN(CC)c1ccc(C=Nc2ccc(OC)c(S(=O)(=O)N3CCOCC3)c2)c(O)c1	1%	-8%	-6%	10	-3%	-5%
S=C(Nc1ccc(Br)cc1)N1CCn2cccc2C1c1cccnc1 (configuration not stated)	?	?	-9%	-65*	-4%	?
CCOc1ccc(-c2nonc2NC(=O)c2oc3cc(C)ccc3c2C)cc1	/	23µM*	/	/	/	?
CCOC(=O)C1=C(CCl)NC(=O)NC1c1ccc2c(c1)OCO2 (configuration not stated)	-1%	15µM*	?	-100*	?	2.6µM*
NC(c1ccncc1)c1ccc(Cl)cc1 (configuration not stated)	/	?	/	4	/	6%
CC(C)c1nc2cc(C(=O)N3CCN(c4cnccn4)CC3)ccc2o1	2%	-9%	-7%	1	?	-10%
Cc1ccc(NC(=O)N2CCc3c([nH]c4ccccc34)C2c2ccccc2F)c(Cl)c1 (configuration not stated)	/	?	/	/	/	23µM*
O=C(NC1CCCCC1)c1sc(=S)n2c1[nH]c(=O)c1ccccc12	?	16µM*	-8%	-29	?	23µM*
CCN(CC)C(=O)CSc1nnc(COc2cccc(C)c2)n1C	-12%	/	/	/	/	/
Cc1cccc(C)c1N/C=C/c1onc(C)c1[N+](=O)[O-]	/	-17%	-8%	29	-13%	-21%
O=c1c(N2CCN(c3cccc(C(F)(F)F)c3)CC2)csc2ccccc12	?	21µM*	/	/	/	26µM*
O=C(Nc1ccccc1)c1cc(C2CCCCN2C(=O)CCCc2ccccc2)on1 (configuration not stated)	/	?	/	-24	/	?
COc1cc(OC)cc(C(=O)OC/C(O)=C(\C#N)c2nc3ccccc3[nH]2)c1	1%	?	?	41	21µM*	?
CC(C(=O)O)n1c2ccccc2c2cnn(C)c(=O)c21 (configuration not stated)	-1%	-21%	0%	0	-7%	20%
CC1=C(C(=O)N(C)C)CC(CC(=O)NCCc2ccccn2)C(=O)N1Cc1ccc(C(C)(C)C)cc1 (configuration not stated)	/	?	/	-6	/	-27%
